Tests used:
[1] = test system: Epidermal growth factor receptor (Homo sapiens), P00533 [T790M]; details: at 1 µM
[2] = test system: Epidermal growth factor receptor (Homo sapiens), P00533 [L858R,T790M]; details: at 0.1 µM
[3] = test system: Epidermal growth factor receptor (Homo sapiens), P00533 [L858R,T790M]; details: at 1 µM
[4] = biological target: Ephrin type-A receptor 2 (Homo sapiens) (UniProt P29317); details: at 0.1 µM
[5] = biological target: Ephrin type-A receptor 2 (Homo sapiens) (UniProt P29317); details: at 1 µM
[6] = biological target: T1, Ephrin type-A receptor 3 (Homo sapiens) (UniProt P29320); details: at 0.1 µM
T1 sequence (whole entry): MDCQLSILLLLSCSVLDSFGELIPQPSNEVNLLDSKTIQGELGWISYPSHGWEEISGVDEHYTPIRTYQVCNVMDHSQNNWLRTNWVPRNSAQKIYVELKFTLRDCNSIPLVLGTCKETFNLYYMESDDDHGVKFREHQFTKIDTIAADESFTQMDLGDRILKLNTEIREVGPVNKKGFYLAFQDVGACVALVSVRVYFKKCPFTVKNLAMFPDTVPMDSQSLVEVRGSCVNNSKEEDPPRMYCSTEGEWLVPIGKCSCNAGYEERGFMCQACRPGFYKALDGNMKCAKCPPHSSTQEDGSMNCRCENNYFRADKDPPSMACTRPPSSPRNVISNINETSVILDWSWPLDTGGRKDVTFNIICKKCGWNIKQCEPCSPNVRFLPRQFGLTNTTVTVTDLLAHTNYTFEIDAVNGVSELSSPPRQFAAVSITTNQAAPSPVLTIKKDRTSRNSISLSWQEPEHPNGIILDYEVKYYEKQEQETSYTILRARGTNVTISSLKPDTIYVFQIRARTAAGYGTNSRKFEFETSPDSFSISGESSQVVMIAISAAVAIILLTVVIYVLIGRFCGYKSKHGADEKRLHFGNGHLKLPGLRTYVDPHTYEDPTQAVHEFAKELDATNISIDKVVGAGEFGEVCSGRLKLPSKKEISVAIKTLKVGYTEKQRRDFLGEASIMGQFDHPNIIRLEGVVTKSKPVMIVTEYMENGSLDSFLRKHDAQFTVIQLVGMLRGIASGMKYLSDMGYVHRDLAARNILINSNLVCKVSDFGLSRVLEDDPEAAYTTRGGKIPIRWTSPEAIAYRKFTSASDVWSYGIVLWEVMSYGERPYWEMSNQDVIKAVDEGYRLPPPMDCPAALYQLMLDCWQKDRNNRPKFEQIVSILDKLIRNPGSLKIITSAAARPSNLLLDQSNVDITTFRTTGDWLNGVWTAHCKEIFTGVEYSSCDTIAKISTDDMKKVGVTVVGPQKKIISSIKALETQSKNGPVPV

[7] = biological target: T1, Ephrin type-A receptor 3 (Homo sapiens); details: at 1 µM
[8] = biological target: Ephrin type-A receptor 4 (Homo sapiens) (UniProt P54764); details: at 0.1 µM
[9] = biological target: Ephrin type-A receptor 4 (Homo sapiens) (UniProt P54764); details: at 1 µM
[10] = biological target: T2, Ephrin type-B receptor 2 (Homo sapiens) (UniProt P29323); details: at 0.1 µM
T2 sequence (whole entry): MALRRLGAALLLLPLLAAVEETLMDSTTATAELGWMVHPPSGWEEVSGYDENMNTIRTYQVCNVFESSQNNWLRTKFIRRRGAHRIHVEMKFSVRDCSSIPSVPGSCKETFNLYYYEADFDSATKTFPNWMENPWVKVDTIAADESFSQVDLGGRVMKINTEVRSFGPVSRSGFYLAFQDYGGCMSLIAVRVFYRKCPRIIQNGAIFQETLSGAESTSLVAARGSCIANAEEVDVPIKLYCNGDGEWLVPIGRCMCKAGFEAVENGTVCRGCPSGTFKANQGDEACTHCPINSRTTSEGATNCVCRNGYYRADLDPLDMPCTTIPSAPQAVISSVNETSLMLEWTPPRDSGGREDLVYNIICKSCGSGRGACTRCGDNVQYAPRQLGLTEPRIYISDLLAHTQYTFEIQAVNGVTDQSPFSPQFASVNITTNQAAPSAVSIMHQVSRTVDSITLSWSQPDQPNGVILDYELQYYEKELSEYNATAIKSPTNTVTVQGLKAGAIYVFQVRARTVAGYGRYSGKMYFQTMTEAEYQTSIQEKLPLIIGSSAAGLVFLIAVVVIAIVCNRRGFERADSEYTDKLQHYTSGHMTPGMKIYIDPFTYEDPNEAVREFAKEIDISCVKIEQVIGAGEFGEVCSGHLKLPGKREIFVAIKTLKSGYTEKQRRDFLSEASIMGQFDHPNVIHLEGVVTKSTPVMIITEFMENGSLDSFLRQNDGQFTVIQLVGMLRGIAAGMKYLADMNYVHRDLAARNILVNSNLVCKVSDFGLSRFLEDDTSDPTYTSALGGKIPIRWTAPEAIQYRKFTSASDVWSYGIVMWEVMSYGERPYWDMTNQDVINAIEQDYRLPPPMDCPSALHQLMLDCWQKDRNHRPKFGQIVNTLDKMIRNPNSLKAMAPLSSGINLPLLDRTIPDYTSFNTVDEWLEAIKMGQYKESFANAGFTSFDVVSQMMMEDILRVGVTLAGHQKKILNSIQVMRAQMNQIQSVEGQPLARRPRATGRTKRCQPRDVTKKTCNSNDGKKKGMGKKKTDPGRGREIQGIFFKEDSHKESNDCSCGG

[11] = biological target: T2, Ephrin type-B receptor 2 (Homo sapiens); details: at 1 µM
[12] = biological target: T3, Ephrin type-B receptor 3 (Homo sapiens) (UniProt P54753); details: at 0.1 µM
T3 sequence (whole entry): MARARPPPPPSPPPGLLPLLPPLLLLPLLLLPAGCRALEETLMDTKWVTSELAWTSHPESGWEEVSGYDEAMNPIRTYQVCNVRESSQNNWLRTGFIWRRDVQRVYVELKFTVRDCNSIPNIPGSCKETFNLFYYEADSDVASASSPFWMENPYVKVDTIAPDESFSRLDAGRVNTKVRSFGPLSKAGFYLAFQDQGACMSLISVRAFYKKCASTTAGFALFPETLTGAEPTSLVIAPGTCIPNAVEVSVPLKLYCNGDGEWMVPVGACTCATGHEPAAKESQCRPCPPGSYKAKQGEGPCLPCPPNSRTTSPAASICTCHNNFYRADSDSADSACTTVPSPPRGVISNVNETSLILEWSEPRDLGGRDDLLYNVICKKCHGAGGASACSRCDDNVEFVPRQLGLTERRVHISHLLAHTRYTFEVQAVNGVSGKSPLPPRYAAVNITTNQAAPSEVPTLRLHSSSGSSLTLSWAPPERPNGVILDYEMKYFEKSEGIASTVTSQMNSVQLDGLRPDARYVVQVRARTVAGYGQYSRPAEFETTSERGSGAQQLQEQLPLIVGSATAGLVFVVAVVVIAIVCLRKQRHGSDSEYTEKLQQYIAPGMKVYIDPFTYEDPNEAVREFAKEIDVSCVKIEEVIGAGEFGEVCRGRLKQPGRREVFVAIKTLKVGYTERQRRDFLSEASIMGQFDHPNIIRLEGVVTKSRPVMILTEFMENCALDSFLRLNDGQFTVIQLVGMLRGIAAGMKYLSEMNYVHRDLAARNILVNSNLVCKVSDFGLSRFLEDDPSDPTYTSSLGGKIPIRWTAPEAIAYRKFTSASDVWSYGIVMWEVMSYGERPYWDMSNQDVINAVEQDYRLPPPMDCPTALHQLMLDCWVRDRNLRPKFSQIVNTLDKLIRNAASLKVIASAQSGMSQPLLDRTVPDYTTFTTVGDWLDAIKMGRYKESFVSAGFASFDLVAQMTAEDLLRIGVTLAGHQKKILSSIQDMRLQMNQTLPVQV

[13] = biological target: T3, Ephrin type-B receptor 3 (Homo sapiens); details: at 1 µM
[14] = biological target: T4, Ephrin type-B receptor 4 (Homo sapiens) (UniProt P54760); details: at 0.1 µM
T4 sequence (whole entry): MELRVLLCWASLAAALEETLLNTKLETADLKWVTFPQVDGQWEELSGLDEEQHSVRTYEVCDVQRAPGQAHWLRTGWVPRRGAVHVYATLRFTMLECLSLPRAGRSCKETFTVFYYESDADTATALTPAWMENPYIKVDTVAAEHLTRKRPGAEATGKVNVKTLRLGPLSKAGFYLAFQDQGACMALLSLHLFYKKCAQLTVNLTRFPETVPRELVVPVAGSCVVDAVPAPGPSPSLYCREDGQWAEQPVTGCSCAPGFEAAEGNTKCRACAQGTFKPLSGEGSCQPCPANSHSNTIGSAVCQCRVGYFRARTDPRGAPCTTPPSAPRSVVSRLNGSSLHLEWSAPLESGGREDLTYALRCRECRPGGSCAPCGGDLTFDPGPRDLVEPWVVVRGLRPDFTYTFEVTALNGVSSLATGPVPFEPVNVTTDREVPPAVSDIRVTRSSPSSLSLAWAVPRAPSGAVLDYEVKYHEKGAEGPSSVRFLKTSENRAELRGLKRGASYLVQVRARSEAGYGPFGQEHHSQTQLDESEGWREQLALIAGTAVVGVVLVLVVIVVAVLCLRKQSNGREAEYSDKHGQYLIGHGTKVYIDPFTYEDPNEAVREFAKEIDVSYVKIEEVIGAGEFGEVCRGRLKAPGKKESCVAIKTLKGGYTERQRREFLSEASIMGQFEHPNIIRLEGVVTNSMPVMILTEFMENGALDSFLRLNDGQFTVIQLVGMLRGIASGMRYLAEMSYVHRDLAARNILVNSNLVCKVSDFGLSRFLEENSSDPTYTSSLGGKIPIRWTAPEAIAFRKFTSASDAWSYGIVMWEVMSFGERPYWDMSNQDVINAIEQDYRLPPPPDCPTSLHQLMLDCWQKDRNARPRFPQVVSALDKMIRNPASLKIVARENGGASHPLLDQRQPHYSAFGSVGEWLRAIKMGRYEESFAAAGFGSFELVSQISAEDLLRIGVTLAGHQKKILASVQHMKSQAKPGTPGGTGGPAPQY

[15] = biological target: T4, Ephrin type-B receptor 4 (Homo sapiens); details: at 1 µM
[16] = biological target: Receptor tyrosine-protein kinase erbB-2 (Homo sapiens) (UniProt P04626); details: at 0.1 µM
[17] = biological target: Receptor tyrosine-protein kinase erbB-2 (Homo sapiens) (UniProt P04626); details: at 1 µM
[18] = biological target: Receptor tyrosine-protein kinase erbB-4 (Homo sapiens) (UniProt Q15303); details: at 0.1 µM
[19] = biological target: Receptor tyrosine-protein kinase erbB-4 (Homo sapiens) (UniProt Q15303); details: at 1 µM
[20] = biological target: Tyrosine-protein kinase Fer (Homo sapiens) (UniProt P16591); details: at 0.1 µM;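 also: reported figures are averaged percent inhibition of FER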

Chain of Ephrin type-A receptor 2 (Homo sapiens) (P29317 whole entry): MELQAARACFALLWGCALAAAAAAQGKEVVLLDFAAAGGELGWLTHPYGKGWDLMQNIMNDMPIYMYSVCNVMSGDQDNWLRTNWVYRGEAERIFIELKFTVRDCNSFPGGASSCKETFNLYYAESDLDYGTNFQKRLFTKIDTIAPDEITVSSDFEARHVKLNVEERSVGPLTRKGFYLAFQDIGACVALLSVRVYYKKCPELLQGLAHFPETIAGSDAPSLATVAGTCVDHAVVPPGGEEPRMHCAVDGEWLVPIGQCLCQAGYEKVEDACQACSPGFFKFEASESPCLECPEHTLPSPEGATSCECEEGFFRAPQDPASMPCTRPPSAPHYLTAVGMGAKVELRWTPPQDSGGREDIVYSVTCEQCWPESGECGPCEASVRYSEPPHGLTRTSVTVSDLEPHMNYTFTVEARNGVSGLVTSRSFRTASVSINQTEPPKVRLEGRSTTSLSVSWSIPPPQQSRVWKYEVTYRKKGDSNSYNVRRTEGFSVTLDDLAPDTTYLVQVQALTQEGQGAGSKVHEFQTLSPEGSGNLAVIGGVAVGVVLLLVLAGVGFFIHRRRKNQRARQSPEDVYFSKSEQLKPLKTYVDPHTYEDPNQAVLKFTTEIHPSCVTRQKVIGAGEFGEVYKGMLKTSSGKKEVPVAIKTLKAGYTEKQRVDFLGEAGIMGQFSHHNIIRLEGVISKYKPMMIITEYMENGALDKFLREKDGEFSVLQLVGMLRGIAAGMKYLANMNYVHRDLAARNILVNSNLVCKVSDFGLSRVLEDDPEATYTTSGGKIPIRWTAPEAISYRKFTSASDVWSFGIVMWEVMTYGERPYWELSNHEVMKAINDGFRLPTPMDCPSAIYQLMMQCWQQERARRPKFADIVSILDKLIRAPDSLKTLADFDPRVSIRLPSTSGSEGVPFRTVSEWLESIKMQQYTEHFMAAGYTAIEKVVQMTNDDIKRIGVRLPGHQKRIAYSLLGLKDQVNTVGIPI
Chain of Receptor tyrosine-protein kinase erbB-4 (Homo sapiens) (Q15303 whole entry): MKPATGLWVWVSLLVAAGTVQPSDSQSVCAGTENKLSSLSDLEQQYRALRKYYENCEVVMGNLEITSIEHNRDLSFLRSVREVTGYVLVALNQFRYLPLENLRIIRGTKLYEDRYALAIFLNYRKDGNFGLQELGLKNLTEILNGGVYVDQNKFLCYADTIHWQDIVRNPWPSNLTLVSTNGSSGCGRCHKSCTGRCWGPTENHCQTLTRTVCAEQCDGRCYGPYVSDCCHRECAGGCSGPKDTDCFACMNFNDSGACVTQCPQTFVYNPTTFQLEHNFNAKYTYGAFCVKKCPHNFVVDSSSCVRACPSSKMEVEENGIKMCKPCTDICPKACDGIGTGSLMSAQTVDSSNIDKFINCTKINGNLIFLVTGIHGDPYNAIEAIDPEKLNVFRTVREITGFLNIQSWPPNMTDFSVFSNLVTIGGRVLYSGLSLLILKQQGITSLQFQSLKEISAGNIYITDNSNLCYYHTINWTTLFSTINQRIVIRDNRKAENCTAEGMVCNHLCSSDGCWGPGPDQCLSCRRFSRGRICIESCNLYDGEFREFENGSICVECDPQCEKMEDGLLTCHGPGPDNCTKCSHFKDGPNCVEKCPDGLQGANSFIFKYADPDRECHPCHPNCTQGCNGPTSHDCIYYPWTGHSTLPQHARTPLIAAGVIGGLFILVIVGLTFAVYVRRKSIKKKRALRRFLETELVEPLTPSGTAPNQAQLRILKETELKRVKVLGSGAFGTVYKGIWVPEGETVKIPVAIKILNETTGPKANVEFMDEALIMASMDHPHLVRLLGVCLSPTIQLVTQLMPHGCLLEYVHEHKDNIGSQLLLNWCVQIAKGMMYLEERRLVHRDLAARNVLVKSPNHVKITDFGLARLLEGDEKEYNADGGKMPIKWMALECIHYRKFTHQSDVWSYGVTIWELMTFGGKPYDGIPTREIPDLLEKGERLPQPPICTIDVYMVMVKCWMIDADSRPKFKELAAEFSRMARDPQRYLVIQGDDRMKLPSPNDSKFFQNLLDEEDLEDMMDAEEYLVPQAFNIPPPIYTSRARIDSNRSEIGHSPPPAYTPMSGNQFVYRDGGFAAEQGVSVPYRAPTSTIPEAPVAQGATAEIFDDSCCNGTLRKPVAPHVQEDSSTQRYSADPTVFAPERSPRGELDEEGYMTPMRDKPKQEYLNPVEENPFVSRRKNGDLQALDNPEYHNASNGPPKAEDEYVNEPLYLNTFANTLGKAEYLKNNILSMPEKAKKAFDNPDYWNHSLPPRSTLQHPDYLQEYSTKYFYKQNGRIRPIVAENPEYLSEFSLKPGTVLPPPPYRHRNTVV
Chain of Ephrin type-A receptor 4 (Homo sapiens) (P54764 whole entry): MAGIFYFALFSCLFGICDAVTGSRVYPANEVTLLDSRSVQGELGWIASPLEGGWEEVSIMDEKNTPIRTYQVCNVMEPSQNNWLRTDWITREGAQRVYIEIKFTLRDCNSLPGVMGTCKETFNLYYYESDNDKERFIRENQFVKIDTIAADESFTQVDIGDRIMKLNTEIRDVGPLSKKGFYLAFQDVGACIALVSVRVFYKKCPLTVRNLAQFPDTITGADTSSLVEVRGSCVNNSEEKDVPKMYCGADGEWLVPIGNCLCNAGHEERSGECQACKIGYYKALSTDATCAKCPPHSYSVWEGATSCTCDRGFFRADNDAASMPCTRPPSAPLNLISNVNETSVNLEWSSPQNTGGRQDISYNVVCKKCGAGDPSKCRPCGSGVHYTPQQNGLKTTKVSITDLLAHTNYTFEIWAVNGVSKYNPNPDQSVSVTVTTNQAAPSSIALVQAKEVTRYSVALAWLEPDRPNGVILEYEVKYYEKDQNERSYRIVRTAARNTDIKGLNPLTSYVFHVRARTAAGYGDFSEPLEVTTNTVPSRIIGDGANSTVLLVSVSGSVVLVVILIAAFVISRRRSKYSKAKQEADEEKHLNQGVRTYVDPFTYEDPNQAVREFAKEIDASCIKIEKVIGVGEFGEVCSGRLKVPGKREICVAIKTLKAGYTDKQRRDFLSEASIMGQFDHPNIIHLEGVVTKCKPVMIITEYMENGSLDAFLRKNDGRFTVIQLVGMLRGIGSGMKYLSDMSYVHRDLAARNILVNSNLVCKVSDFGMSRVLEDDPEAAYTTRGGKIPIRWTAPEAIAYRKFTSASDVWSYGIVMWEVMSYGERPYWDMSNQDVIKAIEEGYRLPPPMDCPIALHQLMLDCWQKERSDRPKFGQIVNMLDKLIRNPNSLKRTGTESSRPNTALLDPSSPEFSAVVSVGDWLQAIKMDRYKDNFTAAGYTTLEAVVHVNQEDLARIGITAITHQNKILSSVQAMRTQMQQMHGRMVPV
Chain of Epidermal growth factor receptor (Homo sapiens), P00533 [T790M] (P00533 whole entry T790M): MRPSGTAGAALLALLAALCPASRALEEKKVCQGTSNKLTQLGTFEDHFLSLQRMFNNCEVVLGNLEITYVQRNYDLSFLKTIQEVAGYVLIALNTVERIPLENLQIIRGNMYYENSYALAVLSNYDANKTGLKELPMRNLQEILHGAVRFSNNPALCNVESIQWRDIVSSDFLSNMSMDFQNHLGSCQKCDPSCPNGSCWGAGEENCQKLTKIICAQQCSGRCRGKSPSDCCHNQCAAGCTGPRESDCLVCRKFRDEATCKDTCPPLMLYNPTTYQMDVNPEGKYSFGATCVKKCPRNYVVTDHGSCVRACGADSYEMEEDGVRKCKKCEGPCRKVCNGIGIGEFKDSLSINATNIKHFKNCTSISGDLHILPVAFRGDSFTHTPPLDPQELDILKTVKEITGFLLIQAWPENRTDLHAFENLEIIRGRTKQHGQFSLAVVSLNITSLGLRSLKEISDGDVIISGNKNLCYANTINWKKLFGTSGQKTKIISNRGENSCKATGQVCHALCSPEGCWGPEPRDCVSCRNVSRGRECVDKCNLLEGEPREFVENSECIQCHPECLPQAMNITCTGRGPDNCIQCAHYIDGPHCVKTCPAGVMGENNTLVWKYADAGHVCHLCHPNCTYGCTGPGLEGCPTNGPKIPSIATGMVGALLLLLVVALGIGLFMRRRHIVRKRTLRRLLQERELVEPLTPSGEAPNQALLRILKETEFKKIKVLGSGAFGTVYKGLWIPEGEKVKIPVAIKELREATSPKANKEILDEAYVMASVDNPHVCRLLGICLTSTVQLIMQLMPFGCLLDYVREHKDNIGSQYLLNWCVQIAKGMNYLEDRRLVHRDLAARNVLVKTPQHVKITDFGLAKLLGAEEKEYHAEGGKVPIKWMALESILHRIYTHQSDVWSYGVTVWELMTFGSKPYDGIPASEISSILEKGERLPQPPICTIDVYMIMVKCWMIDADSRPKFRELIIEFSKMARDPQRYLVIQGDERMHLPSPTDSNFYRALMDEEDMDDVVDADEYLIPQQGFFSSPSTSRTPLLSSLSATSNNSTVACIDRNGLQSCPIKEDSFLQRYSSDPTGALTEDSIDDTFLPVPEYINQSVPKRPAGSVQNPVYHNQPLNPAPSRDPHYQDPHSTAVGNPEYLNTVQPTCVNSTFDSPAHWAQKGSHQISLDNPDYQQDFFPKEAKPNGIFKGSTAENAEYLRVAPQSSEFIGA

SMILES	inhibition [1] [%]	inhibition [2] [%]	inhibition [3] [%]	inhibition [4] [%]	inhibition [5] [%]	inhibition [6] [%]	inhibition [7] [%]	inhibition [8] [%]	inhibition [9] [%]	inhibition [10] [%]	inhibition [11] [%]	inhibition [12] [%]	inhibition [13] [%]	inhibition [14] [%]	inhibition [15] [%]	inhibition [16] [%]	inhibition [17] [%]	inhibition [18] [%]	inhibition [19] [%]	inhibition [20] [%]
CCN1CCC(CC(=O)Nc2n[nH]c3nc(-c4cccs4)c(Br)cc23)CC1	-1.12	0.09	-0.41	-3.7	-1.54	-7.71	-2.29	-7.32	-3.58	-2.13	1.96	-2.11	-3.61	-1.44	-2.19	-4.26	-1.56	-5.1	-7.08	0.22
CC(C)=Cc1cccc2c1/C(=N/Nc1ccc(S(N)(=O)=O)cc1)C(=O)N2	1.05	2.29	2.58	0.83	3.1	2.78	3.12	4.39	11	1.72	5.84	2.65	-0.21	1.72	2.38	0.59	4.72	5.98	4.74	3.57
COC(=O)Nc1nc2cc(Oc3cccc(NC(=O)Nc4cc(C(F)(F)F)ccc4F)c3)ccc2[nH]1	-1.93	-3.25	3.44	-2.35	3.83	0.48	2.56	1.63	14.2	-0.54	8.15	2.88	0.33	0.65	2.71	-1.15	-2.43	3.99	6.3	0.75

Reference: ChEMBL document CHEMBL1961873, “Compounds: GSK PKIS; Assays: Nanosyn kinase panel” (2012)
